# According to PubChem BioAssay (NCATS):
# Records with an inconclusive call do not appear. Where a call stands in place of a potency, no number is given. Values without a mark were called inactive. Activity calls are given as the source filed them. Calls follow the shape of the dose curve; as a rule, active = well fitted cell-killing curve with a large enough effect; inconclusive = small, poorly fitted or top-dose-only effect; inactive = no such curve, though single readings can be large or run the other way. *1 amine or outer side, *2 acyl side, *3 side chain or, on linkers, in order; H or OH if unused. Where a SMILES comes first, the peptide text is derived from it. Bridges are numbered along the chain shown (N, C = ends). [ ]: non-standard residue; d: D form. The star is where a group is joined. ξ: configuration not given here. X10 = NC1=NCCC(C(N[*:1])C(=O)[*:2])N1; ΔAla(3-NHCONH2) = NC(=O)NC=C(N)C(=O)O; pGlu = O=C1CC[C@@H](C(=O)O)N1; ξβ3hOrn = NCCCC(N)CC(=O)*; Dap = NC[CH](N)C(=O)O
# Assay: qHTS of pediatric cancer cell lines to identify multiple opportunities for drug repurposing: Primary screen for NB1643 cells (AID 1347099); also: nearly all actives have a fitted effect of over 50% in size
# Settings: NB1643 neuroblastoma viability, CellTiter-Glo luminescence, 48 h; series mostly up to 46 µM
# Description: Drug repurposing or repositioning has been offered as a strategy for drug development in oncology programs. This approach has special potential for childhood cancers and other rare or orphan diseases, where the expected return on new drug development has been a disincentive to pharmaceuticals. […] In this project we exploit the poly-pharmacology of drugs to discover new indications via phenotypic screening of a panel of 19 well-characterized cell lines derived from solid tumors seen in children and adolescents. The goal is to identify approved drugs with previously unrecognized anticancer properties that has the potential to reveal new mechanisms and biological processes involved in carcinogenesis or drug resistance. We employed a titration-based paradigm (quantitative high-throughput screening or qHTS), where all compounds were tested at multiple concentrations for their effect on cell viability. Concentration-response curves (CRCs) were derived directly from the primary screen, and both potency and efficacy values were used to identify compounds with robust bioactivity profiles. We screened the NIH Chemical Genomics Center (NCGC) Pharmaceutical Collection (NPC) and Mechanism Interrogation Plate (MIPE) small molecule collections of approved and investigational compounds against these cell lines; and measured metabolically active cells after 48 hours of compound treatment as a proxy for cell viability. […] Assay Submitter: Nathalia J. Martinez, National Center for Advancing Translational Sciences, National Institutes of Health, Rockville, MD, USA; email: natalia.martinez@nih.gov Shen, M et al. Quantitative high-throughput phenotypic screening of pediatric cancer cell lines identifies multiple opportunities for drug repurposing. Oncotarget 2017 Dec 19;9(4):4758-4772. PMID 29435139.
# The cells were obtained from University of North Carolina (UNC), Pediatric Preclinical Testing Program (PPT), and Coriell Institute (CI). qHTS cell viability assay: Cells were assayed in growth media at a density of 500-1,000 cells/well. Five microliters of cells were dispensed into 1,536-well, white, solid-bottom, TC-treated plates (Greiner Bio One) using a multidrop dispenser and incubated at 37 degrees C, 5% CO2, under a humidified atmosphere for 5 hours. Twenty-three nanoliters of compounds and controls (neutral control DMSO or positive control bortezomib at final concentration of 2.3 µM) were subsequently transferred by Kalypsys pintool. For primary screens, the MIPE collection was tested at 11-point dilutions (final concentrations range from 0.78 nM to 46 µM) and the NPC collection at 8-point dilutions (final concentrations range from 0.59 nM to 46 µM). Compounds tested in follow-up screens were assayed at 11-point dilutions. Cells were incubated for 48 hours, followed by addition of 3 µL of CellTiter-Glo (Promega). After a 15 min incubation at room temperature, samples were analyzed for luminescence intensity using a ViewLux High-throughput CCD imager equipped with clear filters.
# Potency is read from the fitted curve at half-maximal effect.
Compound,Potency,"activity change, negative = cytotoxic"
O=[N+]([O-])c1cncn1CCN1CCOCC1,inactive,
CCCCCC[C@@H](CCC)C(=O)O,inactive,
CCN(CC)CC(=O)Oc1ccc(NC(C)=O)cc1,inactive,
Cc1oc(=O)oc1COC(=O)[C@@H]1N2C(=O)[C@@H](NC(=O)[C@H](N)c3ccccc3)[C@H]2SC1(C)C,inactive,
O=C(O)Cc1ccccc1Oc1ccc(Cl)cc1Cl,inactive,
O=C(CCCCC(=O)Nc1c(I)cc(I)c(C(=O)O)c1I)Nc1c(I)cc(I)c(C(=O)O)c1I,inactive,
O=C(O)[C@@H](O)[C@H](O)[C@H](O)[C@@H](O)C(=O)O,inactive,
CCCCCC(=O)O[C@]1(C(C)=O)CC[C@H]2[C@@H]3CCC4=CC(=O)CC[C@]4(C)[C@H]3CC[C@@]21C,18.8 µM (active),
CC(=O)OCC(=O)[C@@]1(O)CCC2C3CCC4=CC(=O)CC[C@]4(C)C3[C@@H](O)C[C@@]21C (stereo not given in full),inactive,
COc1cc2c(cc1OC)CN(C(=O)[C@H](C)N[C@@H](CCc1ccccc1)C(=O)O)[C@H](C(=O)O)C2,inactive,
O=C1CC2(CCCC2)CC(=O)N1,inactive,
COc1ccc(/C(C)=C/C(=O)O)c(OC)c1,inactive,
COc1ccc2cc(C=O)ccc2c1,inactive,
CCc1cc(S(=O)(=O)O)c2cc(C(C)C)cccc1-2,inactive,
CC(COc1ccccc1)NN (stereo not given),inactive,
Nc1ncnc2c1ncn2Cc1c(F)cccc1Cl,inactive,
NCCCC(N)CC(=O)NCC1NC(=O)C(CO)NC(=O)C(N)CNC(=O)C(C2CCN=C(N)N2)NC(=O)C(=CNC(N)=O)NC1=O (stereo not drawn) (H-[Dap]S[Dap](ξβ3hOrn)[ΔAla(3-NHCONH2)][X10]; lactam 1-C; configuration not given here),,13.7% [at 0.597 µM]
CCOC(=O)C(=O)CCc1ccccc1,inactive,
Cc1oc(-c2ccccc2)nc1CCC(=O)c1ccc(CC2SC(=O)NC2=O)cc1 (stereo not given),inactive,
OC[C@]1(O)OC[C@@H](O)[C@H](O)[C@@H]1O,inactive,

Compound,Potency,"activity change, negative = cytotoxic"
CCCCC(=O)OCC(=O)[C@H]1[C@H](C)C[C@H]2[C@@H]3C[C@H](F)C4=CC(=O)C=C[C@]4(C)[C@@]3(F)[C@@H](O)C[C@@]21C,inactive,
COC(=O)/C=C(/C)N,inactive,
CC(=O)O[C@H]1CC[C@@]2(C)C(=CC[C@@H]3[C@@H]2CC[C@]2(C)C(C(C)=O)=CC[C@@H]32)C1,inactive,
CCNC(=O)[C@@H]1CCCN1C(=O)[C@H](CCCN=C(N)N)NC(=O)[C@H](CC(C)C)NC(=O)CNC(=O)[C@H](Cc1ccc(O)cc1)NC(=O)[C@H](CO)NC(=O)[C@H](Cc1c[nH]c2ccccc12)NC(=O)[C@H](Cc1cnc[nH]1)NC(=O)[C@@H]1CCC(=O)N1 ([pGlu]HWSYGLRP-NHEt),inactive,
CCOC(=O)CN1CCCC1=O,inactive,
Cc1nc(C2CCCCC2)c(-c2ccc(S(N)(=O)=O)c(F)c2)o1,inactive,
Cc1ncc(CO)c(CO)c1O,inactive,
O=C(Nc1ccc(S(=O)(=O)N2CCOCC2)cc1)c1cc(Cl)ccc1NS(=O)(=O)c1ccc(Cl)s1,inactive,
NC(=O)NS(=O)(=O)c1ccc(Cl)cc1,inactive,
Cc1ccc(/C=N/n2c(-c3ccccc3)csc2=S)cc1,inactive,
O=C(O)CCC(=O)OC[C@@H](NC(=O)C(Cl)Cl)[C@H](O)c1ccc([N+](=O)[O-])cc1,inactive,
O=C1NC(c2ccccc2)(c2ccccc2)C(=O)N1COP(=O)(O)O,inactive,
CCOC(=O)C(=O)c1csc(NC=O)n1,inactive,
CCOC(=O)OCC/C(SC(=O)OCC)=C(\C)N(C=O)Cc1cnc(C)nc1N,inactive,
O=C(COCCOCCOCC(=O)Nc1c(I)cc(I)c(C(=O)O)c1I)Nc1c(I)cc(I)c(C(=O)O)c1I,inactive,
COCCc1ccccn1,inactive,
CCn1ccc(NS(=O)(=O)c2ccc(N)cc2)nc1=O,inactive,
Nc1c(I)cc(I)c(C(=O)N(CCC(=O)O)c2ccccc2)c1I,inactive,
O=C(O)C1CCC1,inactive,
CCCCCCOC(=O)NC(=N)c1ccc(NCc2nc3cc(C(=O)N(CCC(=O)OCC)c4ccccn4)ccc3n2C)cc1,inactive,
